The structures appear in SMILES notation. Active and inactive are the calls of the source. Entries that show only a call come without a potency. Calls come from the whole dose curve.

The nature of this test: G protein-coupled receptor (GPCR) small molecule agonists, calcium flux assay: HEK293 wild type cell line counter screen (AID 1920065). The following applies: HEK293 WT calcium flux, fluorescence, agonist mode; series mostly up to 57.6 µM. The source says:
U.S. Tox21 Program National Center for Advancing Translational Sciences [NCATS] Division of Preclinical Innovation [DPI] U.S. Environmental Protection Agency [EPA] National Institutes of Environmental Health Sciences [NIEHS] National Toxicology Program [NTP] U.S. Food and Drug Administration [FDA] Assay overview: The increased intracellular calcium release that occurred upon G protein-coupled receptor (GPCR) activation led to the frequent use of calcium flux assays to detect GPCR activation. For the purpose of studying and screening compounds that may activate GPCR, receptor-overexpressing models were typically generated using Hek293 wild-type (WT) cells. In order to eliminate the compounds that may have induced calcium release for non-specific activation, a counter-assay utilizing calcium flux on Hek293 WT cells was performed. The data were formulated in order to serve as a control for any calcium flux detection utilizing Hek293 cells with either GPCR overexpression or gene modification. The procurement of Hek293 WT cells from ATCC. Fluorescence intensity can be utilized to determine the activation of the compound in a calcium flux assay. As a counter control, this cell line was utilized to screen the Tox21 10K compound library.
Assay Protocol Summary: Hek293 cells were dispensed at 1500cells/4uL/well in 1536-well black wall/clear bottom plates using a multidrop dispenser. After the assay plates were incubated at a 37 C/5% CO2 incubator for 18 hours, 4 uL of Calcium Dye Solution was added to each well. The plates were incubated at 37 C for 1 hour. For agonist mode, 23 nL of compounds dissolved in DMSO, positive control (ATP) or DMSO only was transferred to the assay plate by a pin tool station. The fluorescence intensity in the plates was measured using FDSS 7000EX kinetic plate reader with a filter set of Ex/Em=480/540 for 3 min at 1 sec intervals. Each test compound was measured at 15 concentrations and in triplicates.
As for `C[N+](C)(CCOc1ccccc1)Cc1cccs1`, the Potency entry was “inactive”.
For `COC(=O)OC`, the Potency entry is “inactive”.
Under `O=Cc1cc2ccccc2o1` stands “inactive”.
For `CCCCOCCOCCOCCCC`, the Potency result was “inactive”.
For the compound `Cn1c(=O)c2[nH]c(Br)nc2n(C)c1=O`, the Potency entry is “inactive”.
Next, `c1ccc(CSCc2ccccc2)cc1`: “inactive”.
As to `CCN1CCC[C@H]1CNC(=O)c1c(O)c(Cl)cc(Cl)c1OC`, the Potency entry was “inactive”.
For `CC1CNCC(C)O1` (stereo not given), the Potency result was “inactive”.
For the compound `CC(=O)Oc1cccc(O)c1`, the Potency entry is “inactive”.
Regarding `C1=C\CC/C=C\CC/C=C\CC/1`, the Potency entry was “inactive”.
Next, `Nc1cc([N+](=O)[O-])ccc1Cl`: “inactive”.
Turning to `O=C(c1ccccc1O)c1ccccc1O`, the Potency result is “inactive”.
Consider `O=[N+]([O-])c1ccccc1CCO`, for which the Potency result was “inactive”.
For `CCO[Si](C)(C)OCC`, the Potency entry was “inactive”.
Under `COC(=O)c1cc(Cl)c(NC(C)=O)cc1OC` stands “inactive”; under `CC(C)c1ccc(C=O)cc1`, “inactive”; under `CN(C)c1ccc2nc3ccc(=[N+](C)C)cc-3sc2c1`, “inactive”.
Under `C1CCCC1` stands “inactive”.
Turning to `CC(=O)c1ccc(O)c(C(N)=O)c1`, the Potency entry was “inactive”.
Under `CC1CC(=O)CC(C)(C)C1` (stereo not given) stands “inactive”.
With `CCCCCCC1(C)CCC(=O)O1` (stereo not given), the Potency entry is “inactive”.
As for `C=CC(=O)NCOCC(C)C`, the Potency result is “inactive”.
Regarding `CCOC(=O)CCC(C)=O`, the Potency result was “inactive”.
Under `CC(=O)S[C@H](C(=O)N[C@H]1Cc2ccccc2[C@H]2CCC[C@@H](C(=O)O)N2C1=O)C(C)C` stands “inactive”; under `COS(C)(=O)=O`, “inactive”; under `O=C(CCS)OCC(COC(=O)CCS)(COC(=O)CCS)COC(=O)CCS`, “inactive”.
For `CC(=O)C1(C)CC2=C(CCCC2(C)C)CC1C` (stereo not given), the Potency entry is “inactive”.
Next, `C=C(C)[C@H]1CC=C(C)CC1`: “inactive”; `CCCCCCCCCOS(=O)(=O)O`: “inactive”.
Regarding `COc1cc2c(Nc3ccc(Br)cc3F)ncnc2cc1OCC1CCN(C)CC1`, the Potency result was “inactive”.
Regarding `CC1=CCC(C(C)C)=CC1`, the Potency entry is “inactive”.
As for `CCCCOC(O)CC` (stereo not given), the Potency result was “inactive”.
Regarding `COC(=O)N[C@H](C(=O)N[C@@H](Cc1ccccc1)[C@@H](O)CN(Cc1ccc(-c2ccccn2)cc1)NC(=O)[C@@H](NC(=O)OC)C(C)(C)C)C(C)(C)C`, the Potency result was “inactive”.
Consider `Cc1cncc(C)c1`, for which the Potency result was “inactive”.
Take `Nc1ccc(N)c(Cl)c1`: the Potency result is “inactive”.
Next, `CCCN1C=CN(C)C1`: “inactive”.
Under `[Cl][Dy]([Cl])[Cl]` stands “inactive”.
Under `O=C(O)CC(=O)O` stands “inactive”; under `NCCC(O)(P(=O)(O)O)P(=O)(O)O`, “inactive”; under `Cc1cc(C)cc(N)c1`, “inactive”.

The record behind these values is PubChem BioAssay (Tox21).
